PubChem BioAssay (NCATS)
Records with an inconclusive call do not appear. A call without a number means that no potency is given here. Activity calls are given as the source filed them. Calls come from the whole dose curve; as a rule, active = well fitted curve in the direction sought with a large enough effect; inconclusive = small, poorly fitted or top-dose-only effect, or another doubt; inactive = no such curve, though single readings can be large; an effect the other way counts as inactive or inconclusive.

What was measured:
[1] = system: NAD(P)H diaphorase (Clostridium kluyveri); assay: Diaphorse counterscreen qHTS: Assay Interference Panel against the NCATS CANVASS Library (AID 1347362); conditions: Diaphorase enzyme, resazurin to resorufin fluorescence; series mostly up to 57.5 µM
In short: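 Clostridium kluyveri diaphorase in PBS with 0.01% Tween-20 was preincubated 15 min at room temperature in the dark with compounds (11-point series). Resorufin fluorescence (ex 525/20, em 598/25) was read 5 min after adding resazurin/NADH.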

[2] = target: Luciferin 4-monooxygenase (Photinus pyralis) (UniProt P08659); assay: Firefly luciferase counterscreen qHTS: Assay Interference Panel against the NCATS CANVASS Library (AID 1347363); conditions: purified firefly luciferase, luminescence inhibition, 5 min; series mostly up to 57.5 µM
In short: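 Purified P. pyralis luciferase was added to compounds (11-point series) preincubated 15 min at room temperature with substrate containing 0.013 mM D-luciferin and 0.013 mM ATP; luminescence was read after 5 min.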

[3] = KB-8-5-11 Cancer Cell Toxicity qHTS against the NCATS CANVASS Library (AID 1347364); conditions: KB-8-5-11 MDR cells viability, CellTiter-Glo, 72 h; series mostly up to 91.4 µM; note: nearly all actives have a fitted effect of over 75% in size
In short: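 Viability read as CellTiter-Glo luminescence after 72 h at 37 °C, 5% CO2. 11-point compound series on 500 KB-8-5-11 cells/well in DMEM/10% FBS. Follow-up plating included 1 uM tariquidar in the medium.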

[4] = KB-3-1 Cancer Cell Toxicity qHTS against the NCATS CANVASS Library (AID 1347366); conditions: KB-3-1 viability, CellTiter-Glo luminescence, 72 h; series mostly up to 91.4 µM; note: nearly all actives have a fitted effect of over 75% in size
In short: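 KB-3-1 cells (500/well) in DMEM with 10% FBS were exposed to compounds for 72 h at 37C. Viability was read by CellTiter-Glo luminescence.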

[5] = qHTS for ATAD5 Agonist screened against the NCATS CANVASS Library (AID 1347367); conditions: HEK293T ATAD5-luciferase reporter, luminescence, 16 h; series mostly up to 91.4 µM;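 note: luciferase reporter driven by ATAD5 which rises upon DNA damage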
In short: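 Luciferase reporter under ATAD5 control, stably integrated in HEK293T cells (2000/well). Compounds (11 points) incubated 16 h at 37C; viability read first by CellTiter-Fluor, then luminescence reporting ATAD5 activation. MMS positive control.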

[6] = G06 Cancer Cell Toxicity qHTS against the NCATS CANVASS Library (AID 1347368); conditions: G06 dog glioma cells, viability ATP luminescence, 72 h; series mostly up to 91.4 µM; note: nearly all actives have a fitted effect of over 60% in size
In short: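 Viability measured by CellTiterGlo ATP luminescence after 72 hr at 37C, 5% CO2. Canine G06 glioma cells plated at 500/well. Compounds tested as 11-point qHTS titrations.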

[7] = MCF7 Cancer Cell Toxicity qHTS against the NCATS CANVASS Library (AID 1347369); conditions: MCF7 viability, ATP luminescence (CellTiter-Glo), 72 h; series mostly up to 91.3 µM
In short: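 MCF7 cells (500/well) were exposed 72 h at 37 °C to compounds in an 11-point series. Viability was read as ATP content by CellTiterGlo luminescence.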

[8] = qHTS for ATAD5 Antagonist screened against the NCATS CANVASS Library (AID 1347370); conditions: HEK293T-ATAD5-luc, 5-FUrd stimulated, luminescence, 16 h; series mostly up to 91.4 µM;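 note: HEK293T cells carrying an ATAD5 luciferase reporter co-treated with 10 µM 5-fluorouridine; nearly all actives have a fitted effect of over 65% in size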
In short: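 Compounds (11-point) co-dosed with 10 µM 5-FUrd for 16 h at 37 °C onto HEK293T-ATAD5 luciferase reporter cells. Viability measured by CellTiter-Fluor fluorescence, then ATAD5 reporter signal by luminescence.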

[9] = J3T Cancer Cell Toxicity qHTS against the NCATS CANVASS Library (AID 1347371); conditions: J3T dog glioma viability, ATP luminescence, 72 h; series mostly up to 91.4 µM;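 note: J3T is a canine glioma cancer cell line seeded at 500 cells per well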
In short: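 Cytotoxicity read as CellTiterGlo ATP luminescence after 72 h incubation (37C, 5% CO2) of J3T canine glioma cells (500/well) with an 11-point compound series.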

[10] = target: Nuclear receptor subfamily 1 group I member 3 (Homo sapiens) (UniProt Q14994); assay: qHTS for Constitutive Androstane Receptor (CAR) Antagonist screened against the NCATS CANVASS Library (AID 1347372); conditions: HepG2-hCAR-CYP2B6 luciferase, CITCO-stimulated antagonist mode; series mostly up to 91.4 µM;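 note: cells stimulated with 50 nM CITCO agonist so inhibition reflects antagonism; luciferase from CYP2B6 promoter reporter driven by hCAR in HepG2 cells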
In short: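 Cells were seeded and left 4hr to attach, then received compound at 11 concentrations and 50 nM CITCO. Following 24hr incubation, fluorescence viability and luciferase luminescence were read sequentially.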

[11] = target: Nuclear receptor subfamily 1 group I member 3 (Homo sapiens) (UniProt Q14994); assay: qHTS for Constitutive Androstane Receptor (CAR) Agonist screened against the NCATS CANVASS Library (AID 1347373); conditions: HepG2-hCAR-CYP2B6 luciferase reporter, ONE-Glo luminescence; series mostly up to 91.4 µM;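 note: every well also contained 1.5 µM PK11195 alongside the test compound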
In short: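 Agonist mode with 1.5uM PK11195 present: compounds for 24hr on HepG2-hCAR-CYP2B6 cells. CellTiter-Fluor fluorescence (ex 405, em 540 nm) gives viability; ONE-Glo luminescence reports CAR activation.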

[12] = 10-beta competent E. coli microbial cell viability qHTS against the NCATS CANVASS Library (AID 1347376); conditions: E. coli 10-beta viability, BacTiter-Glo ATP luminescence, overnight; series mostly up to 91.4 µM
In short: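 Read-out: BacTiter-Glo ATP luminescence, taken 20 min after reagent addition. Beforehand, 10-beta competent E. coli at 0.2 OD had been incubated overnight at 37C with compounds at 11 concentrations.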

[13] = DH5-alpha competent E. coli microbial cell viability qHTS against the NCATS CANVASS Library (AID 1347377); conditions: BacTiter-Glo ATP luminescence, overnight; series mostly up to 91.4 µM
In short: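 Bacterial viability as ATP-dependent luminescence (BacTiter-Glo), read after overnight 37 °C exposure of DH5-alpha competent E. coli to compounds in 11-point titration.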

[14] = qHTS for H2AX Agonists against the NCATS CANVASS Library (AID 1347378); conditions: CHO-K1 H2AX phosphorylation, HTRF TR-FRET, 3 h; series mostly up to 76.9 µM
In short: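 CHO-K1 cells (1000/well, overnight at 37C) exposed to compounds at several concentrations for 3 hr at 37C, 0.76% DMSO final. Lysates read by TR-FRET (phospho-H2AX S139 Eu-cryptate antibody / H2AX-d2 antibody) after 24 hr at room temperature; 665/615 nm ratio.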

[15] = qHTS for Inflammasome Signaling Inhibitors: IL-1-beta AlphaLISA screen against the NCATS CANVASS Library (AID 1347379); conditions: THP-1 LPS/ATP, IL-1B AlphaLISA secretion, 16 h; series mostly up to 57.5 µM;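 note: human THP-1 cells primed with LPS then triggered with ATP; secreted IL-1B measured as AlphaLISA emission at 615 nm; lower signal means less IL-1B release which is the wanted effect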
In short: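 Secreted IL-1B from human THP-1 cells quantified by AlphaLISA 16 hr after compound addition (final up to 57.5 uM). A 1 hr compound pretreatment preceded inflammasome activation with 250 ng/mL LPS plus 1.25 mM ATP (final).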

[16] = qHTS for Antimalaria activity screened against the NCATS CANVASS Library (AID 1347380); note: nearly all actives have a fitted effect of over 40% in size; note: potency is the fitted concentration of half-maximal effect; conditions: P. falciparum Dd2 growth, SYBR Green fluorescence, 72 h; series mostly up to 28.7 µM
In short: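 SYBR Green fluorescence at 485/535 nm was read 18 hr after lysis. This followed a 72 hr incubation at 37C in 5% O2, 5% CO2 of Dd2-infected erythrocytes (0.3% parasitemia, 2.5% final hematocrit) with compounds titrated over 11 concentrations.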

[17] = Inflammasome Signaling qHTS Counterscreen: IL-1-beta AlphaLISA counterscreen against the NCATS CANVASS Library (AID 1347381); conditions: Purified IL-1beta AlphaLISA signal interference counterscreen; series mostly up to 57.5 µM;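 note: cell-free check with purified IL-1β in medium and no THP-1 cells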
In short: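 Purified IL-1-beta (4 pg/well) + compound, 11-pt conc. series; acceptor beads 6 ug/mL + biotin-Ab 0.6 nM final, 1 h RT; SA-donor 24 ug/ml final, 30 min dark RT; read ex 680/em 615.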

[18] = Cytotoxicity qHTS for assessment of Hepg2 cells membrane integrity screened against the NCATS CANVASS Library (AID 1347387); conditions: HepG2 LDH release (CytoTox-ONE) fluorescence, 5 h; series mostly up to 91.4 µM
In short: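 Membrane damage quantified as fluorescent LDH-release signal (ex 560, em 590 nm) in HepG2 cells treated 5 hr at 37C. qHTS format, 11 concentrations spanning 0.59 nM - 46 uM final, cells plated at 2000 per well the night before.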

[19] = qHTS for Activators of p53 Stress Response Pathway screened against the NCATS CANVASS Library (AID 1347388); conditions: p53RE-bla HCT-116, beta-lactamase reporter, 16 h; series mostly up to 91.4 µM
In short: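 p53RE-bla HCT-116 cells (4000/well) were plated 5 h at 37C, exposed to compounds for 16 h at 37C over an 11-point concentration series, then loaded with CCF4 for 2 h at room temperature; 460/530 nm emission ratio read.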

[20] = SDT Cancer Cell Toxicity qHTS against the NCATS CANVASS Library (AID 1347365); conditions: SDT dog glioma viability, ATP luminescence, 72 h; series mostly up to 91.4 µM;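 note: SDT canine glioma cells 500 per well in 1536 well plates; nearly all actives have a fitted effect of over 60% in size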
In short: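 Cytotoxicity taken from CellTiterGlo ATP luminescence after 72 hr at 37C, 5% CO2. Canine glioma line SDT, 500 cells/well, treated at 11 concentrations; bortezomib dose series as control.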

Sequence of Nuclear receptor subfamily 1 group I member 3 (Homo sapiens) (Q14994 whole entry, looked up): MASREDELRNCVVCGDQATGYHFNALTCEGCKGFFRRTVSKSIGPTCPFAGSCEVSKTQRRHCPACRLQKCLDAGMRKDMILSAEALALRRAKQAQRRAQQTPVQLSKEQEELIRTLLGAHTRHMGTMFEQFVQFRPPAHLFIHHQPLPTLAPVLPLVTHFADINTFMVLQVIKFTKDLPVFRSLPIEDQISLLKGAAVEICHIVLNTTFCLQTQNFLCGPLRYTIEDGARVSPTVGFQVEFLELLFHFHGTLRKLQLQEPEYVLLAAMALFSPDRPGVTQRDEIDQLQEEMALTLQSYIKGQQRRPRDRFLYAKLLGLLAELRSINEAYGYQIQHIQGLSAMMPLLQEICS
Sequence of Luciferin 4-monooxygenase (Photinus pyralis) (P08659 whole entry, looked up): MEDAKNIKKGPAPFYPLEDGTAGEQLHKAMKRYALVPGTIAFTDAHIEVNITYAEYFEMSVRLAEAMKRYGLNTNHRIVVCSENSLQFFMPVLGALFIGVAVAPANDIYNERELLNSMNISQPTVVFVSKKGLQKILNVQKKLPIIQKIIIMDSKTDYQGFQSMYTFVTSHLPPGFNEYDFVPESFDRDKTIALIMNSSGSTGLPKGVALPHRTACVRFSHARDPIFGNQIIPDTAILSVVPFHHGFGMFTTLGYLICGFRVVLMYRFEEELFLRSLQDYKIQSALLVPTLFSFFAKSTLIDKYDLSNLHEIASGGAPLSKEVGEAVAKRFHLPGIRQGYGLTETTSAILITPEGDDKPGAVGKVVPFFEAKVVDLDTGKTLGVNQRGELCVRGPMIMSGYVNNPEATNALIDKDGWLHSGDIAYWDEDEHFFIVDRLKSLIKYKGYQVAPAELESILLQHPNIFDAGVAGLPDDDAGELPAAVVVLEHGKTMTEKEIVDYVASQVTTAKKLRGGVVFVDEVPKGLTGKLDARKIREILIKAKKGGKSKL

Compound | outcome [1] | outcome [2] | outcome [3] | outcome [4] | outcome [5] | outcome [6] | outcome [7] | outcome [8] | outcome [9] | outcome [10] | outcome [11] | outcome [12] | outcome [13] | outcome [14] | outcome [15] | Potency [16] | outcome [17] | outcome [18] | outcome [19] | outcome [20]
COc1ccc2[nH]cc(CCN)c2c1 | inactive | inactive | inactive | inactive | inactive | inactive | inactive | inactive | inactive | inactive | inactive | inactive | inactive | inactive | inactive | inactive | inactive | inactive | inactive | 
O=C1C[C@@H]2OCC=C3CN4CC[C@]56c7ccccc7N1[C@H]5[C@H]2[C@H]3C[C@H]46 | inactive | inactive | inactive | inactive | inactive | inactive | inactive | inactive | inactive | inactive | inactive | inactive | inactive | inactive | inactive | 13 µM (active) | inactive | inactive | inactive | inactive
